RTF Ca sens act: cardiac RTF calcium sensitization | P19429+P45379 | IANBD-labeled TnC RTF fluorescence at EC20 calcium; 0% EC20 calcium, 100% full calcium | activation, % at 7.2 µM | 0.24% of 340,000 active | AID 493008;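 active means activation above the mean over all tested compounds plus 3 SD, cut at about 30% in these data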;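 further: rise in fluorescence read as greater calcium sensitivity of cardiac thin filaments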
RTF Ca sens inh: cardiac RTF calcium desensitization. IANBD-labeled cardiac RTF, Ca2+ fluorescence. inhibition, % at 7.15 µM. 0.12% of 340,000 active. AID 493244;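 active means inhibition above the mean inhibition of all tested compounds plus 3 SD, cut at about 17% in these data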;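 further: assay run at fixed EC70 calcium of 1.6 mM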
LANA DNA inh: KSHV C-LANA DNA binding inhibition; MBP-C-LANA/FAM-LBS DNA binding, fluorescence polarization; 0.078% of 340,000 active; inhibition, % at 9 µM;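 active means highest replicate inhibition at or above 60% at 9 µM, even if other replicates fall short; inactive means all replicates below 60% inhibition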
eLon inh: inhibits E. coli Lon protease; P0A9M0; purified E. coli Lon protease, fluorescence polarization; inhibition, % at 7.94 µM; 0.42% of 360,000 active; in the data active means inhibition above about 13%, passing the limit was not always enough
LANA-H2A inh: blocks KSHV LANA binding to histone H2A/H2B. inhibition, % (no concentration beside the values). 0.6% of 320,000 active. Q9QR71. cell-free LANA-H2A/H2B peptide, fluorescence polarization. AID 2629; in the data active means inhibition mostly above about 10%, no sharp cut-off; inactive means mostly below about 6.7%
Keap1-Nrf2 PPI: disrupts human Keap1 binding to Nrf2 peptide; Q14145; Keap1 Kelch-Nrf2 peptide fluorescence polarization, 1536-well; inhibition, % at 9.4 µM; 0.15% of 340,000 active; AID 504523; in the data active means inhibition above about 12%;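 further: human Keap1 Kelch domain with fluorescein labeled Nrf2 9mer peptide probe; higher means more block of Keap1 binding to Nrf2 peptide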
Target sequence (Q14145 whole entry, looked up, the tested form may be a part): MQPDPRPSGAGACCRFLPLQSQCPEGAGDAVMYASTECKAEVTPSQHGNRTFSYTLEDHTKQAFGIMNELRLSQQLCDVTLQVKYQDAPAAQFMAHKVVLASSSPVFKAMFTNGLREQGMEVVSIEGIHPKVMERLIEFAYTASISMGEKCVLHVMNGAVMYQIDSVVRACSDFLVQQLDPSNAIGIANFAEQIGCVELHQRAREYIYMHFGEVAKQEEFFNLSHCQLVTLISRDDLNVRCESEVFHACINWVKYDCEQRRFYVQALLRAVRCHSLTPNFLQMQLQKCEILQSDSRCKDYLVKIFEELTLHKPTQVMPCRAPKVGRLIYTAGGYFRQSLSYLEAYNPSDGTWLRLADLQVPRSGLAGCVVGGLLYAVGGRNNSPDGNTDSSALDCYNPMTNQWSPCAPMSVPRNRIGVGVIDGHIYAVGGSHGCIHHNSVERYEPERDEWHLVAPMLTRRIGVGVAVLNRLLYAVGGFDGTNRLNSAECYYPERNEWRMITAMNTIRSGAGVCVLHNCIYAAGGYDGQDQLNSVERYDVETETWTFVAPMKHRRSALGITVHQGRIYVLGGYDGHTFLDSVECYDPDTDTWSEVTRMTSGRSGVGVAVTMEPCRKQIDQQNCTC
Keap1 TSA: binders of human Keap1 Kelch domain. AID 651823. 8% of 400 active. shares compounds with Keap1-Nrf2 PPI. Keap1 Kelch thermal shift, delta Tm; stronger effect = higher value. max delta Tm, degrees C; in the data active means max delta Tm above about 0.48 degrees C
Sypro dye melt: counter-screen for Keap1 thermal shift hits: dye-only artifacts; shares compounds with Keap1-Nrf2 PPI; Sypro Orange dye-only thermal melt, no protein, delta Tm; top dose 26 µM; delta Tm, degrees C (test concentration not listed); 140 tested, under 10 active; AID 651858;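 active means at highest dose tested, delta Tm positive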
E coli Lon conf: E. coli Lon inhibition confirmation; inhibition, % at 7.94 µM; 31% of 1,400 active; shares compounds with eLon inh; AID 602230; purified E. coli Lon, fluorescence polarization; in the data active means inhibition above about 16%
Hits are given with their value; 0 = inactive; - = not tested or not shown; + = active, no number. Hits are enriched below; roughly 1.3% of the tested compounds scored in any of these assays.

SMILES | RTF Ca sens act | RTF Ca sens inh | LANA DNA inh | eLon inh | LANA-H2A inh | Keap1-Nrf2 PPI | Keap1 TSA | E coli Lon conf | others
O=C(CSc1nnc(CSc2nc3ccccc3s2)o1)NC1CCCCC1 | 0 | 0 | 0 | 0 | 0 | 0 | - | -
Cc1cccc(N2C(=O)c3cccc4cccc(c34)C2=O)c1 | 0 | 0 | 0 | 0 | 0 | 0 | - | -
CCCCNc1c2c3c(cccc3n(C)c1=O)C(=O)c1ccccc1-2 | + | 0 | 71.3 | 188.0 | 22.8 | 57.7 | 0 | 101.2
CSCCC(NS(=O)(=O)c1ccccc1F)C(=O)Nc1cccc(C)n1 (stereo unspecified) | 0 | 0 | 0 | 0 | 0 | 0 | - | -
CN(c1cccc(NC(=O)CN(c2cccc(Cl)c2)S(=O)(=O)c2ccccc2)c1)S(C)(=O)=O | 0 | 0 | 0 | 0 | 0 | 0 | - | -
O=C(O)CCNc1ccc(NCCC(=O)O)c2c1C(=O)c1ccccc1C2=O | 0 | 0 | 0 | 0 | 0 | 12.8 | 0.63 | - | Sypro dye melt=0
CCN1CC=C2C(C#N)=C(N)C(C#N)(C#N)C(CCc3ccccc3)C2C1 (stereo unspecified) | 35 | 0 | 0 | 27 | 25 | 22 | 0 | 21
Cc1cc(C(=O)COc2ccccc2C(N)=O)c(C)n1C | 0 | 0 | 0 | 0 | 0 | 0 | - | -
CCc1cc[n+](-c2nc([O-])sc2C=O)cc1 | 0 | 0 | 0 | 40.1 | 0 | 28.8 | 0 | 0
COc1ccc(/C=N/N=C2/CC(C)(C)Cc3n[nH]c(=O)cc32)cc1 | 0 | 0 | 0 | 44.7 | 0 | 13.0 | 0 | 20.9
CC(C)(C)c1ccc(/C=C(\C#N)C(=O)NCCN2CCOCC2)cc1 | 0 | 0 | 0 | 0 | 0 | 0 | - | -
CCOc1ccccc1C(=O)NCCCCNC(=O)c1ccccc1OCC | 0 | 0 | 0 | 0 | 0 | 0 | - | -
CNc1ccc(C(=O)OCC(=O)NCc2ccc3c(c2)OCO3)cc1[N+](=O)[O-] | 0 | 0 | 0 | 0 | 0 | 0 | - | -
Nc1ccc2nc3c(=O)n(C4CCCCC4)c(=O)[nH]c3nc2c1 | 456.8 | 0 | 0 | + | 72.2 | 60.3 | 0 | 182.7 | Sypro dye melt=0
Cc1nn(C)c(Sc2ccccc2N)c1[N+](=O)[O-] | 0 | 0 | 0 | 0 | 0 | 0 | - | -
CCCCn1c(=O)[nH]c2nc3cc(N)ccc3nc2c1=O | 767.4 | 0 | 0 | + | 84.8 | 49.6 | 0 | + | Sypro dye melt=0
COc1cc(CNc2ccc3[nH]c(=O)[nH]c3c2)cc(Br)c1OCc1ccccc1F | 0 | 0 | 0 | 0 | 0 | 0 | - | -
NC(=O)c1nsc(C(=O)N(c2ccc3c(c2)OCO3)C(C(=O)NCC2CCCO2)c2ccc(F)cc2)c1N (stereo unspecified) | 0 | 0 | 0 | 0 | 0 | 0 | - | -
Cc1ccc2[nH]c(C(=O)N3CCN(C=O)CC3)cc2c1 | 0 | 0 | 0 | 0 | 0 | 0 | - | -
O=C(C1=C(O)C(=O)N(CCc2ccccc2)C1c1ccncc1)c1cc2ccccc2o1 (stereo unspecified) | 0 | 0 | 0 | 0 | 0 | 0 | - | -
Cc1cccc(N2C(=O)c3cccc4c(N(C)CCO)ccc(c34)C2=O)c1 | 331 | 0 | 68 | 175 | 20 | 12 | 0 | 144
Cc1cc2nc3c(=O)[nH]c(=S)[nH]c3nc2cc1NC(=O)C(F)(F)F | 65 | 0 | 0 | + | 0 | 27 | 0 | 145
Cc1ccc(C2C3CN(C(C)C)CC=C3C(C#N)=C(N)C2(C#N)C#N)cc1 (stereo unspecified) | 136.1 | 0 | 0 | 35.6 | 0 | 22.8 | 0 | 47.8
CSc1nc2ccsc2c(=O)n1-c1ccccn1 | 0 | 0 | 0 | 0 | 0 | 0 | - | -
CC(C)c1nnc(N2C(=O)C(O)=C(C(=O)c3cccs3)C2c2ccccc2)s1 (stereo unspecified) | 0 | 0 | 0 | 34.0 | - | 20.1 | 0 | 80.3
SMILES | RTF Ca sens act | RTF Ca sens inh | LANA DNA inh | eLon inh | LANA-H2A inh | Keap1-Nrf2 PPI | Keap1 TSA | E coli Lon conf | others
O=C(Cc1ccccc1Cl)NCCCn1ccnc1 | 0 | 0 | 0 | 0 | 0 | 0 | - | -
CC(=O)N(/N=C/c1ccc(C)cc1)c1nc(CCl)cs1 | 0 | 0 | 0 | 0 | 0 | 0 | - | -
COc1cc(CO)ccc1Oc1nc2ccccc2n2cnnc12 | 0 | 0 | 0 | 0 | 0 | 30.8 | 0 | -
CN(C)S(=O)(=O)c1cccc(NC(=O)Cc2ccc(Cl)cc2)c1 | 0 | 0 | 0 | 0 | 0 | 0 | - | -
CCOC(=O)C1CCCN(C(=O)C2c3ccccc3Oc3ccccc32)C1 (stereo unspecified) | 92.8 | 0 | 119.5 | + | 70.6 | 46.6 | 0 | 36.4 | Sypro dye melt=0
O=C1C(Cl)=C(NCc2ccco2)C(=O)c2ccccc21 | 0 | 0 | 0 | 0 | - | 0 | - | -
O=c1[nH]c(-[n+]2ccccc2)c(/C=N/NC([S-])=Nc2ccccc2)s1 | 0 | 0 | 0 | 94.1 | 0 | 17.0 | 0 | 0
COc1cc2c(c(OC)c1CC=C(C)C)C[C@H](c1ccc(O)cc1O)CO2 | 0 | 0 | 0 | 0 | 0 | 0 | - | -
COC(=O)c1ccccc1NC(=O)c1cc([N+](=O)[O-])nn1Cc1ccccc1 | 0 | 0 | 0 | 0 | 0 | 0 | - | -
Cc1cc(C)c[n+](-c2[nH]c(=O)sc2/C=N/NC([S-])=Nc2ccccc2)c1 | 74.8 | 0 | 0 | 69.5 | - | 26.0 | 0 | 75.7 | Sypro dye melt=0
Cc1ccc(NC(=O)/C(C#N)=C(\N)C(Cl)(Cl)Cl)nc1 | 0 | 0 | 0 | 0 | 0 | 37.5 | 0 | -
O=C(CN1C(=O)NC2(CCCC2)C1=O)Nc1ccc(C(F)(F)F)cc1 | 0 | 0 | 0 | 0 | 0 | 12.1 | 0 | -
Nc1ccc2c3c(cccc13)C(=O)N(c1ccccc1)C2=O | 972 | 0 | 0 | + | - | 31 | 0 | +
O=C(C1=C(O)C(=O)N(c2nccs2)C1c1ccccc1)c1cc2ccccc2o1 (stereo unspecified) | 34 | 0 | 0 | + | 0 | 42 | 0 | 197
CCCCC(CC)C(=O)Oc1ccc(O)c(C(C)(C)C)c1 (stereo unspecified) | 0 | 0 | 0 | 0 | 0 | 14.9 | 0 | -
CC1=NN(C(N)=S)C(=O)C1N=Nc1ccccc1C (stereo unspecified) | 0 | 0 | 0 | 0 | 0 | 0 | - | -
CCNc1ccc2noc3c2c1C(=O)c1ccccc1-3 | + | 0 | 65 | + | 28 | 21 | 0.83 | 183
CC1(C(=O)NS(=O)(=O)c2ccc(F)cc2F)CCN1C(=O)CC1CCCC1 (stereo unspecified) | - | - | - | 0 | - | - | - | -
CCOC(=O)c1ccc2ncc(C(=O)OCC)c(NCCN(C)C)c2c1 | 0 | 0 | 0 | 22 | 0 | 14 | 0 | 0 | Sypro dye melt=0
O=C(Nc1ccc(NC(=O)C2CCCN2C(=O)OCc2ccccc2)cc1)c1ccco1 (stereo unspecified) | 0 | 0 | 0 | 0 | 0 | 0 | - | -
CCCCOc1[nH]c2nc(-c3ccco3)n(Cc3ccco3)c(=N)c2c1C#N | 0 | 0 | 0 | 51 | 0 | 16 | 0 | 0
Cc1cc[n+](-c2[nH]c(=O)sc2/C=N/NC([S-])=Nc2ccccc2)cc1 | 41.8 | 0 | 0 | 63.3 | 0 | 31.7 | 0 | 53.4
CC1CC(C)CN(S(=O)(=O)c2ccc(C(=O)OCC(=O)Nc3ccccc3)cc2)C1 (stereo unspecified) | - | - | - | 0 | - | - | - | -
